In the library only some 1.5% were active in any assay of this set; here they are far more common.
ABCB6 inh MLPCN: inhibitors of human ABC transporter ABCB6; K562-ABCB6 porphyrin accumulation, flow cytometry, 1 h; hits give low values; hit rate 0.19% among 360,000; fluorescence ratio to DMSO, % at 10 µM;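 active = fluorescence ratio to DMSO below 75%, the collection mean minus 3 SD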;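 also: signal is porphyrin accumulated inside mitochondria; lower ratio means ABCB6 inhibition with less porphyrin fluorescence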
TMEM16A act: activators or potentiators of mouse TMEM16A chloride channel; Q8BHY3; HEK293 TMEM16A/YFP-H148Q/I152L, iodide quench fluorescence; hits give low values; B-score at 10 µM; hit rate 0.3% among 340,000; AID 623877;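 active = fluorescence-ratio B-score plate-corrected deviation score at least 3 library SD below zero, with starting fluorescence score within 5 deviations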;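 also: channel opened by trigger with iodide after compound preincubation; score built on the fluorescence ratio of max minus min over baseline; more negative score means more quench and so TMEM16A activation or potentiation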
hiPSC survival: hiPSC single-cell survival enhancement | hit rate 0.044% among 360,000 | ATPlite luminescence; 100% = ROCK inhibitor wells, 0% = DMSO | survival enhancement, % at 20 µM; in the data active = survival enhancement above about 18%;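 also: cells exposed to compounds for 16 hours before the ATP read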
ANO1 block: inhibitors of mouse TMEM16A calcium-activated chloride channel; normalized B-score (activity score, 25-100; higher = stronger inhibition) at 10 µM; hit rate 1.2% among 310,000; HEK293 TMEM16A/YFP iodide influx fluorescence, ionomycin; Q8BHY3; AID 588511;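 active = ratio plate-corrected score three or more library SD toward inhibition, starting fluorescence score within five deviations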;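 also: score derived from kinetic fluorescence span divided by baseline fluorescence per well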
DAGLB inhibitor: blocks human DAGLB lipase activity; Q8NCG7; inhibition, % at 5.17 µM; hit rate 0.059% among 340,000; HEK293T DAGLB membrane lysate, EnzChek fluorogenic substrate; in the data active = inhibition above about 34%
Target sequence (Q8NCG7 whole entry, looked up): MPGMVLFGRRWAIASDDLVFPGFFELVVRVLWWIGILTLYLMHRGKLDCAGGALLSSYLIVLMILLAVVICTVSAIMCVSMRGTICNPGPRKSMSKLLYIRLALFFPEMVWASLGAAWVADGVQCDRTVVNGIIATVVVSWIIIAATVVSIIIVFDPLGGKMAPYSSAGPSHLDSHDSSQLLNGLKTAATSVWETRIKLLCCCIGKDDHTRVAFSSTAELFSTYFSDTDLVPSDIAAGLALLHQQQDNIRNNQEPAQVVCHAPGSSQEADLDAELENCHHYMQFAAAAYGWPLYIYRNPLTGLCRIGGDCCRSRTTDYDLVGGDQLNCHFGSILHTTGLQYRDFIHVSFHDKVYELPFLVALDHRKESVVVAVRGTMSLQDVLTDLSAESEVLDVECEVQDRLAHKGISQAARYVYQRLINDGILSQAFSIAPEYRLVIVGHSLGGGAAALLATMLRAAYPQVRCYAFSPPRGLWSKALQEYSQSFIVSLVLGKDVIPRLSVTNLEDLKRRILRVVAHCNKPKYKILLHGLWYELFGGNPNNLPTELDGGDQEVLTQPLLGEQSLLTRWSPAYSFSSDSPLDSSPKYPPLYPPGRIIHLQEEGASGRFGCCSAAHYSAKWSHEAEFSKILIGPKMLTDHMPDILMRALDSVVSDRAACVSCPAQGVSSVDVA
TMEM16A reconf: TMEM16A (mouse) chloride channel inhibition, re-confirmation; shares compounds with ANO1 block; HEK293 TMEM16A/YFP-H148Q, iodide quench fluorescence; ionomycin added to raise cell calcium; inhibition, % at 10 µM; hit rate 39% among 2,300; AID 652189;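 active = mean duplicate percent inhibition, scaled so buffer wells are 0 and the reference blocker 100, over three buffer SD above buffer mean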
TMEM16A Ca cntr: alters calcium mobilization in TMEM16A HEK293 cells, counter-screen; shares compounds with ANO1 block; TMEM16A/YFP HEK293, Fluo4 calcium mobilization; calcium response (% of ionomycin), % at 10 µM; AID 652231; hit rate 2% among 2,300;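 active = duplicate-averaged calcium signal over 20% of the ionomycin maximum, relative to buffer baseline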;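 also: each well's signal is peak minus trough fluorescence divided by its pre-addition baseline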
YFP-HEK293 quench: counter-screen for TMEM16A inhibitors: effect in parental YFP-HEK293 cells; iodide YFP quench, ionomycin; YFP ratio F(max-min)/F0 at 10 µM; shares compounds with ANO1 block; 2,300 tested, under 10 active;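 active = yellow fluorescent protein signal ratio exceeding the buffer control mean by over 5 SD of those controls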;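 also: ratio is mean of duplicate wells from kinetic YFP trace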
ClC-1 rat inh: selectivity of TMEM16A inhibitors: inhibition of rat ClC-1 chloride channel | shares compounds with ANO1 block | CHO ClC-1-YFP, iodide influx fluorescence quench; iodide control reads 0, buffer control 100 | ratio percent, % at 10 µM | 2,300 tested, under 10 active;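 active = duplicate-mean ratio percent above the mean of iodide-only control wells, which defines zero, plus 5 of their SD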;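 also: higher percent means stronger block of ClC-1 iodide influx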
Numbers stand for hits; . = inactive; / = not tested or not shown.

SMILES | ABCB6 inh MLPCN | TMEM16A act | hiPSC survival | ANO1 block | DAGLB inhibitor | TMEM16A reconf | TMEM16A Ca cntr | YFP-HEK293 quench | ClC-1 rat inh
C=CCN(CC=C)C(=O)Nc1cc(Cl)ccc1OC | . | . | . | 25 | . | . | . | . | .
CCOC(=O)c1cc(C)n(S(=O)(=O)c2ccc(C)cc2)c1C | / | . | . | 100 | . | 18% | . | . | .
CCCNC(=O)C1(C)CCN(C(=O)c2cc(F)cc(F)c2)C1 (stereo unspecified) | . | / | . | / | / | / | / | / | /
CC1Cc2ccccc2N1C(=S)Nc1ccc(S(N)(=O)=O)cc1 (stereo unspecified) | . | . | . | 100 | . | . | . | . | .
CCCCC1CC(C)(C(=O)CSc2nc3ccccc3s2)OC1=O (stereo unspecified) | . | . | . | 100 | . | 30.0% | . | . | .
COc1ccc(S(=O)(=O)N2CCN(c3ccc(C)cc3C)CC2)cc1OC | . | . | . | 25 | . | 26% | . | . | .
O=C(COC(=O)c1cccc(-n2cnnn2)c1)c1ccc(F)c(F)c1 | . | / | . | / | . | / | / | / | /
O=C(CN1C(=O)S/C(=C\c2ccccc2)C1=O)Nc1cc([N+](=O)[O-])ccc1O | . | . | . | 100 | . | 22.5% | . | . | .
Cc1cc(C(=O)OCC(=O)Nc2cccc(S(N)(=O)=O)c2)c(C)o1 | . | . | . | / | . | / | / | / | /
COc1cc(OC)cc(-c2ncc3ccccn23)c1 | . | . | . | 100 | . | . | . | . | .
O=[N+]([O-])c1ccc(O)c(Nc2ncnc3ccccc23)c1 | . | . | . | . | . | / | / | / | /
O=C(Nc1nnc(-c2ccccc2)s1)c1cc(S(=O)(=O)N2CCOCC2)c(Cl)cc1Cl | . | . | . | 25 | . | . | . | . | .
CCN(CC)C(=O)c1sc2nc(-c3cccs3)cc(-c3cccs3)c2c1N | . | . | . | . | . | . | . | . | .
Cc1cccc(Cc2c(C)nc3c(C(=O)N4CCN(Cc5ccc6c(c5)OCO6)CC4)cnn3c2C)c1 | . | . | . | 25 | . | . | . | . | .
Cn1c(=O)c(=O)n(C)c2cc(S(=O)(=O)N3CCCCCC3)ccc21 | . | . | . | 25 | . | . | . | . | .
O=C1OC(c2ccccc2)(c2ccc(O)cc2)c2ccccc21 (stereo unspecified) | . | . | . | / | . | / | / | / | /
O=C(NCc1ccncc1)[C@@H]1CCCN1C(=O)[C@@H]1CCCN1 | . | / | . | / | / | / | / | / | /
Cc1cc(N)ccc1NC(=O)c1ccccc1 | . | . | . | 100 | . | . | . | . | .
CCCCCc1cc(O)c2c(C)cc(=O)oc2c1 | . | . | . | 100 | . | 16.5% | . | . | .
CCNC(=O)CC1C(=O)N(c2ccc(F)cc2)C(=O)N1Cc1ccccn1 (stereo unspecified) | . | . | . | 100 | . | . | . | . | .
Cc1ccc(S(=O)(=O)N2CCCC2CNC(=O)c2ccc3c(c2)OCO3)cc1 (stereo unspecified) | . | . | . | . | . | / | / | / | /
Cc1cc(C)nc(N2N=C(C(C)(C)C)CC2=O)n1 | . | . | . | . | . | . | . | . | .
COc1ccc(Cl)cc1NC(=O)CC(=O)Nc1cc(Cl)ccc1OC | . | . | . | . | . | / | / | / | /
COc1ccc(N(CC(=O)NC2CCCC2)C(=O)Cn2nnc(-c3ccc(C)cc3)n2)cc1 | . | . | . | 25 | . | . | . | . | .
Cc1cc(O)ccc1C1(c2ccc(O)cc2C)OC(=O)c2ccccc21 | . | . | . | 25 | . | 43% | . | . | .
SMILES | ABCB6 inh MLPCN | TMEM16A act | hiPSC survival | ANO1 block | DAGLB inhibitor | TMEM16A reconf | TMEM16A Ca cntr | YFP-HEK293 quench | ClC-1 rat inh
O=C1NC[C@H](CCCCN2CCN(CC3CCCCC3)C(=O)C2=O)N(CCC2CCCCC2)C1=O | . | / | . | / | / | / | / | / | /
C[C@@H]1CCCCO[C@H](CN(C)S(=O)(=O)c2cccs2)[C@@H](C)CN([C@H](C)CO)C(=O)c2cc(NC(=O)C3CCCCC3)ccc2O1 | . | / | . | / | . | / | / | / | /
CC(C)(NO)/C(=N/O)c1cccs1 | . | . | . | 25 | . | . | . | . | .
COc1ccc(CCNC(=O)CSc2nc(=O)n3cccc(C)c3n2)cc1OC | . | . | . | . | . | / | / | / | /
CCNC(=O)NC(=O)CSc1ccc(S(=O)(=O)N2CCCCC2)cn1 | . | . | . | / | . | / | / | / | /
c1csc(-c2noc(COc3ccc4c(c3)CCCC4)n2)c1 | . | . | . | . | . | . | . | . | .
COC(=O)c1ccccc1NC(=O)C1CCN(c2ncnc3c2nc2n3CCCCC2)CC1 | . | . | . | 100 | . | . | . | . | .
CN(Cc1cn(C)nc1-c1ccc(Oc2ccccc2)cc1)Cc1cnc2ccccn12 | . | . | . | 25 | . | 23.5% | 21.5% | . | .
CNS(=O)(=O)c1cccc(C(=O)OCC(=O)/C=C2/N(C)c3ccccc3C2(C)C)c1 | . | . | . | . | . | 21.0% | . | . | .
COC(=O)c1ccc(CSc2cc(C)c3ccccc3n2)o1 | . | . | . | . | . | / | / | / | /
O=C(C1CCN(S(=O)(=O)c2cccc3nsnc23)CC1)N1CCN(c2ccccc2F)CC1 | . | . | . | . | . | / | / | / | /
O=C(O)CSc1c(Cl)c(=O)oc2ccc(Cl)cc12 | . | / | . | / | . | / | / | / | /
COc1ccc(CCNC(=O)COC(=O)c2ccco2)cc1OC | . | . | . | . | . | / | / | / | /
C=CCNc1ccccc1S(=O)(=O)NCc1ccccc1 | . | / | . | / | . | / | / | / | /
CC(C)Cc1ccc(C(C)C(=O)Nc2cccnc2)cc1 (stereo unspecified) | . | . | . | 25 | . | 52% | . | . | .
Cc1ccc(-c2ccc(S(=O)(=O)N3CCN(C)CC3)cc2)cc1 | . | . | . | 100 | . | . | . | . | .
CCC(c1nnnn1-c1ccc2c(c1)OCCO2)N1CCN(c2ccccn2)CC1 (stereo unspecified) | . | / | . | / | / | / | / | / | /
CC(=O)Nc1ccc(Br)c2ccccc12 | . | . | . | . | . | / | / | / | /
O=C(Nc1ccc(Nc2ccncc2)cc1)c1ccc(Nc2ccnc3ccc([N+](=O)[O-])cc23)cc1[N+](=O)[O-] | . | . | . | 25 | . | . | . | . | .
CC1(C(=O)NS(=O)(=O)c2cccc(OC(F)F)c2)CCN1C(=O)c1ccccc1CCc1ccccc1 (stereo unspecified) | . | / | . | / | / | / | / | / | /

Screening results deposited in PubChem BioAssay by several laboratories.
